Structures are written as SMILES. Among all 1,300 compounds or so, about 420 (32%) were called active. About 32% were inconclusive and are not listed. Calls come from the whole dose curve; as a rule, active = well fitted inhibition curve with a large enough effect; inconclusive = small, poorly fitted or top-dose-only effect; inactive = no such curve, though single readings can be large or run the other way. The list shows a part of the results. A call without a number means that no potency is given here.
Potency is the fitted concentration of half-maximal effect.

This test addresses C-terminal-binding protein 1 (Homo sapiens) (UniProt Q13363). The experiment in a line: qHTS for Inhibitors of the Phosphatase Activity of Eya2: Carboxyl-terminal binding protein (CtBP) Counterscreen for Cherry-picked Compounds. Note: nearly all actives have a fitted effect of over 65% in size. The conditions noted are these: purified protein-protein binding, AlphaScreen, 3 h; series mostly up to 46.1 µM. In a few lines: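 Cherry-picked compounds (final 2.5 nM–46 uM) were incubated 2 h at RT with 25 nM CtBP-6xHIS and 25 nM GST-E1A. Alpha beads (20 ug/mL) were then added for 1 h, light-protected; DMSO and E1A peptide inhibitor wells set the normalization.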
Turning to `COc1cccc(C(=O)C2CCCN(CC3=Cc4cc(OC)ccc4OC3)C2)c1` (configuration not stated), the Potency was 13.5 µM (active).
In the case of `Cc1csc(NC(=O)CSc2sc3c(O)cc(=O)[nH]c3c2C#N)n1`, the Potency is 12 µM (active).
As for `Cc1cc(/C=N/NC(=O)c2ccccn2)c(C)n1-c1cccc([N+](=O)[O-])c1`, the figure is 15.1 µM (active).
Consider `COc1ccc(NC(=O)/C(C#N)=C/c2ccc(-c3ccc(Cl)c(C(=O)O)c3)o2)cc1`, for which the Potency was 19 µM (active).
Turning to `CC(C)OCCCNC(=O)c1ccccc1NC(=O)C1=CSCCO1`, the Potency entry is “inactive”.
In the case of `COc1ccc(Nc2nc(C(C)(C)C)nc3c2nnn3Cc2ccccc2Cl)cc1OC`, the Potency result is “inactive”.
For the molecule `COc1cccc(C2c3[nH]c4ccccc4c3CCN2Cc2cnn(C)c2)c1` (configuration not stated), the Potency entry was “inactive”.
Consider `Cc1c(CC(=O)N[C@@H](C)C(=O)O)c(=O)oc2cc3occ(-c4ccccc4)c3cc12`, for which the Potency was 6.75 µM (active).
As for `Nc1n[nH]c2cc(=O)n(-c3ccc(Cl)cc3)nc12`, the Potency entry was “inactive”.
Regarding `COc1ccc(N2CCN(C(=O)c3cc(-c4cc(OC)ccc4OC)nc4ccccc34)CC2)cc1`, the Potency is 13.5 µM (active).
Turning to `CCCC(=O)NC(c1ccc(OC)c(OC)c1)c1cc(Cl)c2cccnc2c1O` (configuration not stated), the Potency is 1.69 µM (active).
As for `O=C(Oc1ccc(C(=S)N2CCCCC2)cc1)c1ccccc1F`, the entry is “inactive”.
With `Cc1ccccc1-c1cnc(C(O)c2c(C)cccc2C)[nH]1` (configuration not stated), the Potency entry was “inactive”.
`Cc1cc2nc(/N=C(\N)NC(=O)N3c4ccccc4Sc4ccccc43)nc(C)c2cc1C`: the Potency entry is “inactive”.
As for `O=C(Nc1nc(-c2ccccn2)cs1)c1cccc(S(=O)(=O)N2CCOCC2)c1`, the Potency was 1.69 µM (active).
For the molecule `CCOC(=O)Cc1nnc(NC(=O)CSc2nnc3c4ccccc4n(C)c3n2)s1`, the Potency was 15.1 µM (active).
As for `Cc1c(NC(=O)c2ccco2)cccc1C(=O)NN1C(=O)c2ccccc2C1=O`, the entry is “inactive”; as for `c1ccc2c(c1)nc(Nc1ccc(N3CCCCC3)cc1)c1nncn12`, 15.1 µM (active).
As for `O=C(/C=C/c1ccco1)Oc1cccc2cccnc12`, the figure is 4.26 µM (active).
Take `COc1ccccc1NC(=O)NCCN1CCN(C(=O)Nc2ccccc2OC)CC1`: the Potency result was “inactive”.
In the case of `COCCNC(=O)CCC(=O)NNc1nc2ccccc2c2nc(-c3ccccc3)nn12` it was “inactive”; in that of `CCOc1ccc(NC(=O)COc2cccc3cccnc23)cc1S(=O)(=O)N1CCCC1`, 16.9 µM (active).
As to `Cc1nnc(NC(=O)CSc2ccc3nnc(-c4ccccn4)n3n2)s1`, the Potency result is “inactive”.
On to `Cc1nc(NC(=O)CSc2nnc(-c3ccccc3)c(-c3ccccc3)n2)c(Cl)cc1Cl`, for which the Potency result is “inactive”.
In the case of `CCSc1nc2ccccc2n1C(=O)c1ccc(S(=O)(=O)N2CCCCC2)cc1` it was “inactive”; in that of `COc1ccc(C(CCNCc2ccc(N(C)C)cc2)C(C)C)cc1` (configuration not stated), 12 µM (active).
As for `Cc1ccc(C(O)c2ncc(-c3ccc4ccccc4c3)[nH]2)cc1F` (configuration not stated), the entry is “inactive”.
As for `O=C(Oc1ccc(C(=S)N2CCOCC2)cc1)c1ccc(F)cc1`, the entry is “inactive”.
On to `Cn1nc(C(=O)Nc2nc3ccccc3[nH]2)c2ccccc2c1=O`, for which the Potency was 10.7 µM (active).
Regarding `COc1cc(CNCc2ccccn2)ccc1OCC(=O)NC1CCCCC1`, the Potency result is “inactive”.
Consider `COc1ccc(Br)cc1CNC(=O)c1ccc2c(c1)N(C)CCS2`, for which the Potency result was “inactive”.
Take `COC(=O)c1ccc(OC(=O)c2cccnc2)cc1`: the Potency entry was “inactive”.
As for `COc1ccc(-c2coc3cc4oc(=O)c(CC(=O)O)c(C)c4cc23)cc1`, the figure is 13.5 µM (active); as for `Cc1cc(C)c(C#N)c(Sc2nnnn2-c2ccccc2)n1`, “inactive”.
As for `COc1cc(NC(=O)CSc2ccc(-c3ccccn3)nn2)cc(OC)c1`, the Potency is 1.9 µM (active).
Turning to `CCN(CC)c1ccc(N=Cc2cc(Br)ccc2O)cc1`, the Potency entry was “inactive”.
`COc1ccc(-c2ccc(SCc3cccnc3)nn2)cc1OC`: the Potency was 13.5 µM (active).
On to `Cc1ccc(NC(=O)/C=C/c2ccc3c(c2)OCO3)cc1S(=O)(=O)N1CCOCC1`, for which the Potency was 6.75 µM (active).
In the case of `O=c1[nH]c(=O)n(C2C[C@H](O)[C@@H](CO)O2)cc1C(F)(F)F` (some centres not stated) it was “inactive”; in that of `COc1cnc(-c2ccccn2)nc1Oc1ccc(C(C)(C)C)cc1`, 3.38 µM (active).
Consider `O=C(O)c1ccc2nc(-c3ccco3)c(-c3ccco3)nc2c1`, for which the Potency was 7.57 µM (active).
With `O=c1[nH]c(/C=C\c2ccc(O)cc2)nc(O)c1[N+](=O)[O-]`, the Potency result is “inactive”.
Regarding `N#Cc1c(N)n(-c2ccc(C(=O)O)cc2)c2nc3ccccc3nc12`, the Potency was 12 µM (active).
With `COc1ccc(CCn2c(=N)c(C(=O)NCc3ccco3)cc3c(=O)n4ccccc4nc32)cc1OC`, the Potency was 9.53 µM (active).
`Cn1c(=O)c(N)c2c3c(c(Br)ccc31)C(=O)c1ccccc1-2`: the Potency was 9.53 µM (active).
Regarding `O=C(NC1CCCC1)c1cc(=O)[nH]c2ccccc12`, the Potency result was “inactive”.
With `O=C(Nc1ccc(F)cc1)c1ccc2[nH]c(=O)c(=O)[nH]c2c1`, the Potency was 1.9 µM (active).
Consider `Cc1cc(OC(=O)c2ccc(Cl)cc2)cc(=O)n1C`, for which the Potency entry was “inactive”.
As for `COc1cccc(/C=N/N2C(=O)CSC2=S)c1O`, the figure is 1.2 µM (active).
Turning to `CC(C)CCNC(=O)c1onc(CSc2ccncc2)c1C(=O)NCCC(C)C`, the Potency result is “inactive”.
As to `COc1cc(NC(=O)c2cccs2)c(OC)cc1NC(=O)Cc1ccccc1`, the Potency was 7.57 µM (active).
As for `CN(C)c1ccc(/C=C2\C=Cc3ccccc32)cc1`, the figure is 8.49 µM (active); as for `Oc1ccc(-c2nc3c4c(ncn3n2)-c2ccccc2CC42CCCC2)cc1`, “inactive”; as for `Cc1ccc(C(=O)ON=C2CCN(c3ccc([N+](=O)[O-])cc3)CC2)cc1`, “inactive”.
As for `Cc1cc(/C=C2\C(=N)N3N=C(CC(=O)N4CCOCC4)SC3=NC2=O)c(C)n1Cc1ccccc1`, the entry is “inactive”; as for `COC(=O)c1ccc(C23CC4(C2)[C@H](CN(CC2CCCCC2)[C@@H]4c2ccccc2)C3c2ccc(Cl)nc2)cc1` (some centres not stated), “inactive”; as for `CC1=CC(=O)Nc2ncccc2O1`, 15.1 µM (active).
`CCOC(=O)C(C)N1C(=O)S/C(=C\c2ccc(-c3ccccc3C(=O)O)o2)C1=O` (configuration not stated): the Potency was 15.1 µM (active).
Consider `CC(=O)Oc1ccc2nonc2c1OC(C)=O`, for which the Potency result was “inactive”.
For the molecule `CSCc1cc(N(C)c2ccccc2)nc(-c2ccccn2)n1`, the Potency was 13.5 µM (active).
As for `O=C(O)C1=C[C@@H](c2csc3ccccc23)C[C@@H](OCc2ccc(CO)cc2)O1`, the entry is “inactive”; as for `CC1CCC(=NNc2ccc(C(F)(F)F)cc2[N+](=O)[O-])CC1` (configuration not stated), 8.49 µM (active).

Source of the values: PubChem BioAssay AID720541 (National Center for Advancing Translational Sciences (NCATS), 2013).
